Experimental data published in PubChem BioAssay (NCI).
The panel holds about 83,000 compounds, 20% with a hit somewhere; the sample as a whole holds those more often.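 Values shown are percent growth following 48 h exposure of cells in 96-well plates to a single concentration of compound; below 10 was considered active.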 Unmarked numbers belong to inactive results. Calls of active or inactive are those of the source.

Key:
Assay in all cases: NCI-60 one-dose screen, 48 h (100 = growth as untreated, 0 = no growth, -100 = all killed)
Settings in all cases: 10 µM unless noted
NCI-H23 lung = tested on: NCI-H23 lung
NCI-H226 lung = tested on: NCI-H226 lung
NCI-H322M lung = tested on: NCI-H322M lung
HOP-62 NSCLC = tested on: HOP-62 NSCLC
NCI-H460 lung = tested on: NCI-H460 lung
HOP-92 NSCLC = tested on: HOP-92 NSCLC
NCI-H522 lung = tested on: NCI-H522 lung
A549/ATCC NSCLC = tested on: A549/ATCC NSCLC
786-0 renal = tested on: 786-0 renal
COLO 205 colon = tested on: COLO 205 colon
DU-145 prostate = tested on: DU-145 prostate
K-562 leukemia = tested on: K-562 leukemia
MALME-3M melanoma = tested on: MALME-3M melanoma
MDA-MB-231 breast = tested on: MDA-MB-231 breast
RXF 393 renal = tested on: RXF 393 renal
SF-268 CNS = tested on: SF-268 CNS
SF-295 CNS = tested on: SF-295 CNS
SF-539 CNS = tested on: SF-539 CNS
UACC-257 melanoma = tested on: UACC-257 melanoma
M14 melanoma = tested on: M14 melanoma

| SMILES | growth (NCI-H23 lung) | growth (NCI-H226 lung) | growth (NCI-H322M lung) | growth (HOP-62 NSCLC) | growth (NCI-H460 lung) | growth (HOP-92 NSCLC) | growth (NCI-H522 lung) | growth (A549/ATCC NSCLC) | growth (786-0 renal) | growth (COLO 205 colon) | growth (DU-145 prostate) | growth (K-562 leukemia) | growth (MALME-3M melanoma) | growth (MDA-MB-231 breast) | growth (RXF 393 renal) | growth (SF-268 CNS) | growth (SF-295 CNS) | growth (SF-539 CNS) | growth (UACC-257 melanoma) | growth (M14 melanoma) |
| --- | --- | --- | --- | --- | --- | --- | --- | --- | --- | --- | --- | --- | --- | --- | --- | --- | --- | --- | --- | --- |
| O=C(Nc1ccc(Nc2ncccn2)cc1)NC1C=c2ccccc2=CC1 (stereo not given) | 104% | 96.7% | 111% | 113% | 104% | 110% | 99.3% | 93.1% | 104% | 123% | 109% | 89.1% | 114% | 91.3% | 89.9% | 98.5% | 100% | 100% | 94.9% | 111% |
| Cc1n[nH]c(C)c1-c1c(C)n[nH]c1C | 8.62% (active) | 56.2% | 28.6% | 34.5% | -35.1% (active) | -3.52% (active) | -8.26% (active) | 11.9% | 6.23% (active) | -21.6% (active) | 9.47% (active) | 5.03% (active) | -38.3% (active) | -14.5% (active) | -47.8% (active) | 19.1% | 18.8% | -54.6% (active) | 39.6% | -4.4% (active) |
| FC(F)(F)c1cccc(Nc2ccccc2)c1 | 94.2% | 97.6% | 109% | 105% | 104% | 101% | 98.6% | 97.3% | 101% | 105% | 110% | 95.5% | 99.7% | 104% | 109% | 103% | 99.9% | 95.5% | 97.4% | 106% |
| O=S(=O)(NCCCNc1nccc(-c2c(-c3cccc(O)c3)nc3occn23)n1)c1ccc(F)cc1 | 88.6% | 110% | 103% | 117% | 80.9% | 116% | 77.7% | 88.8% | 92.1% | 35.5% | 85.8% | 68.7% | 17.9% | 62.7% | 68% | 84.5% | 101% | 101% | 19.7% | 27.5% |
| CCCCOc1ccc(/C=N/Nc2cc(C)nc3ccc(Cl)cc23)cc1 | 60% | 88.9% | 51.6% | 27.1% | -62.8% (active) | 68.7% | -25.4% (active) | 10.1% | -80.9% (active) | -66.6% (active) | 3.96% (active) | -21.7% (active) | -77% (active) | -49.5% (active) | -84.2% (active) | 64.9% | -83.6% (active) | -80.5% (active) | 84.1% | -25.2% (active) |
| CC1NC(=S)NC(=O)/C1=C/c1cc(=O)oc2c1ccc1ccccc12 (stereo not given) | 93.8% | 86.1% | 101% | 82.1% | 102% | 75.9% | 73.8% | 81.3% | 107% | 104% | 108% | 94.6% | 90.9% | 95.1% | 101% | 97% | 100% | 96.8% | 80.5% | 94.9% |
| COc1ccc(CNCCN2C(=O)c3ccc4c5c(ccc(c35)C2=O)C(=O)N(CCNCc2ccc(OC)cc2)C4=O)cc1 | -52.5% (active) | -63.7% (active) | -74.2% (active) | -33.8% (active) | -78.8% (active) | -46.8% (active) | -80.9% (active) | -84.1% (active) | -76.5% (active) | -40.9% (active) | -90.6% (active) | -37.8% (active) | -76.3% (active) | -16.7% (active) | -93% (active) | -71.2% (active) | -62.2% (active) | -77.3% (active) | -91% (active) | -72.8% (active) |
| COc1ccc(C(=O)c2cc(C)c(OC)c(C)c2)c(OC)c1O | 31.7% | 7.47% (active) | 45.8% | 12.9% | 2.04% (active) | -0.0707% (active) | -9.43% (active) | 14.5% | 15.2% | 66.8% | -5.78% (active) | 8.52% (active) | 54.8% | 16.8% | 35.4% | 31.5% | 25.2% | -10.8% (active) | 50.6% | -1.65% (active) |
